# According to the supplement of paper PMC8285479:
# Structures can show the parent of a compound that is named as a salt. ± gives the standard deviation of the averaged measurements. Over roughly 1,900 compounds, “normalised cell viability (NPI; 0 = phenylarsine oxide control, 1 = DMSO control)” has its median near 1; the lowest 2% begin near 0.039. The sample as a whole holds a higher share of the lowest values than the screen did.
# Test system: NCI-H1944
# Assay: normalised cell viability (NPI; 0 = phenylarsine oxide control, 1 = DMSO control) (fraction of DMSO control); NCI-H1944 is a non-small cell lung cancer line; higher = more viable cells (less compound toxicity)
# Settings: 6 days
# [1] = glucocorticoid arm: hydrocortisone 2.75 uM co-treatment, compound 1 µM
# [2] = glucocorticoid arm: hydrocortisone 2.75 uM co-treatment, compound 5 µM
# [3] = glucocorticoid arm: hydrocortisone 2.75 uM pre-treated 2 days and continued, compound 1 µM
# [4] = glucocorticoid arm: hydrocortisone 2.75 uM pre-treated 2 days and continued, compound 5 µM
# [5] = glucocorticoid arm: vehicle, compound 1 µM
# [6] = glucocorticoid arm: vehicle, compound 5 µM
# 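Further: CTB read-out in 384-well plates, triplicate wells, NPI normalised per plate against 1 µM phenylarsine oxide (0) and 0.1% DMSO (1) controls.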
smiles,measurement,setting,value
NC(CCP(=O)(O)O)C(=O)O (racemic) [(±)-2-Amino-4-phosphonobutyric acid],normalised cell viability,[1],0.9883 ± 0.0042
same,normalised cell viability,[2],0.998 ± 0.0017
same,normalised cell viability,[3],1.01 ± 0.014
same,normalised cell viability,[4],1 ± 0.042
same,normalised cell viability,[5],0.9923 ± 0.0071
same,normalised cell viability,[6],0.9973 ± 0.0025
N[C@H](C(=O)O)c1cc(O)no1 (racemic) [(±)-Ibotenic acid],normalised cell viability,[1],1.002 ± 0.0072
same,normalised cell viability,[2],1 ± 0.032
same,normalised cell viability,[3],0.991 ± 0.024
same,normalised cell viability,[4],1.04 ± 0.096
same,normalised cell viability,[5],0.9837 ± 0.0055
same,normalised cell viability,[6],0.987 ± 0.012
Oc1cc2c(cc1O)[C@H]1c3ccccc3CN[C@@H]1CC2 (racemic) [Dihydrexidine hydrochloride],normalised cell viability,[1],1.002 ± 0.0068
same,normalised cell viability,[2],0.995 ± 0.005
same,normalised cell viability,[3],1.002 ± 0.0076
same,normalised cell viability,[4],0.994 ± 0.018
same,normalised cell viability,[5],0.9917 ± 0.0059
same,normalised cell viability,[6],0.9897 ± 0.0031
CS(=N)(=O)CC[C@H](N)C(=O)O (stereo partly drawn) [L-Methionine sulfoximine],normalised cell viability,[1],1.003 ± 0.0058
same,normalised cell viability,[2],1.01 ± 0.024
same,normalised cell viability,[3],0.998 ± 0.01
same,normalised cell viability,[4],0.948 ± 0.093
same,normalised cell viability,[5],0.9987 ± 0.0023
same,normalised cell viability,[6],1 ± 0.013
"NC(Cn1oc(=O)[nH]c1=O)C(=O)O (single isomer, unassigned; (+)) [(+)-Quisqualic acid]",normalised cell viability,[1],1.01 ± 0.01
same,normalised cell viability,[2],0.973 ± 0.028
same,normalised cell viability,[3],1.01 ± 0.031
same,normalised cell viability,[4],1.01 ± 0.021
same,normalised cell viability,[5],1.01 ± 0.012
same,normalised cell viability,[6],1.005 ± 0.0087
CN1CCN(c2ccc([N+](=O)[O-])c3no[n+]([O-])c23)CC1,normalised cell viability,[1],0.984 ± 0.015
same,normalised cell viability,[2],1.04 ± 0.011
same,normalised cell viability,[3],0.993 ± 0.0076
same,normalised cell viability,[4],1.01 ± 0.01
same,normalised cell viability,[5],0.984 ± 0.011
same,normalised cell viability,[6],0.988 ± 0.01
O=C(N[C@H]1CN2CCC1CC2)c1ccc(Cl)cc1,normalised cell viability,[1],1.02 ± 0.01
same,normalised cell viability,[2],1.01 ± 0.022
same,normalised cell viability,[3],1.023 ± 0.0058
same,normalised cell viability,[4],1.02 ± 0.015
same,normalised cell viability,[5],0.998 ± 0.0035
same,normalised cell viability,[6],1.013 ± 0.0058
O=c1[nH]c2ccc(Cl)cc2c(N[C@@H]2CN3CCC2CC3)c1-c1nc2ccccc2[nH]1,normalised cell viability,[1],0.43 ± 0.0081
same,normalised cell viability,[2],0.0244 ± 0.0034
same,normalised cell viability,[3],0.717 ± 0.02
same,normalised cell viability,[4],0.0576 ± 0.015
same,normalised cell viability,[5],0.0195 ± 0.0053
same,normalised cell viability,[6],0.00294 ± 0.0014
C[C@@]12N[C@@H](Cc3ccccc31)c1ccccc12 [(-)-MK 801 Maleate],normalised cell viability,[1],1.023 ± 0.0058
same,normalised cell viability,[2],1.02
same,normalised cell viability,[3],1.02 ± 0.011
same,normalised cell viability,[4],1.03 ± 0.015
same,normalised cell viability,[5],1.01
same,normalised cell viability,[6],1.01
C[C@@]12N[C@@H](Cc3ccccc31)c1ccccc12 [(-)-MK-801 hydrogen maleate],normalised cell viability,[1],1.01 ± 0.01
same,normalised cell viability,[2],1.02 ± 0.026
same,normalised cell viability,[3],1.013 ± 0.0058
same,normalised cell viability,[4],1.05 ± 0.094
same,normalised cell viability,[5],0.992 ± 0.0092
same,normalised cell viability,[6],1 ± 0.017
CC1Cc2cc3c(cc2C(c2ccc(N)cc2)=NN1)OCO3 (stereo not drawn),normalised cell viability,[1],1.01 ± 0.01
same,normalised cell viability,[2],1.02 ± 0.021
same,normalised cell viability,[3],1.01
same,normalised cell viability,[4],1.01 ± 0.037
same,normalised cell viability,[5],0.9943 ± 0.0035
same,normalised cell viability,[6],0.9943 ± 0.006
COc1ccc2c(c1)[C@@]13CCCC[C@H]1[C@@H](C2)NCC3 [3-Methoxymorphinan hydrochloride],normalised cell viability,[1],1.013 ± 0.0058
same,normalised cell viability,[2],0.989 ± 0.03
same,normalised cell viability,[3],1.02 ± 0.015
same,normalised cell viability,[4],1.06 ± 0.058
same,normalised cell viability,[5],1.003 ± 0.0058
same,normalised cell viability,[6],1.01 ± 0.01
CC1(C(=O)O)C2CCC(O2)C1(C)C(=O)O (stereo not drawn) [Cantharidic Acid],normalised cell viability,[1],0.983 ± 0.016
same,normalised cell viability,[2],0.0223 ± 0.0017
same,normalised cell viability,[3],1.06 ± 0.015
same,normalised cell viability,[4],0.137 ± 0.087
same,normalised cell viability,[5],0.965 ± 0.025
same,normalised cell viability,[6],0.0108 ± 0.0036
O=C(O)[C@@H]1[C@H](C(=O)O)[C@H]2CC[C@@H]1O2 [Endothall],normalised cell viability,[1],1.01 ± 0.01
same,normalised cell viability,[2],1.05 ± 0.01
same,normalised cell viability,[3],1.007 ± 0.0058
same,normalised cell viability,[4],1.07 ± 0.015
same,normalised cell viability,[5],0.9967 ± 0.0025
same,normalised cell viability,[6],1.007 ± 0.0058
C[C@@H]1O[C@H](C[N+](C)(C)C)C[C@H]1O (racemic) [(±)-Muscarine chloride],normalised cell viability,[1],1.02 ± 0.011
same,normalised cell viability,[2],1.03 ± 0.035
same,normalised cell viability,[3],1.01 ± 0.015
same,normalised cell viability,[4],1.05 ± 0.085
same,normalised cell viability,[5],0.9963 ± 0.0047
same,normalised cell viability,[6],1 ± 0.014
OC1CCCCC1N1CCC(c2ccccc2)CC1 (racemic) [(±)-Vesamicol hydrochloride],normalised cell viability,[1],0.9747 ± 0.0049
same,normalised cell viability,[2],0.91 ± 0.021
same,normalised cell viability,[3],0.875 ± 0.21
same,normalised cell viability,[4],0.978 ± 0.022
same,normalised cell viability,[5],0.9897 ± 0.0025
same,normalised cell viability,[6],0.9897 ± 0.0076
CC[C@@]1(O)C(=O)OCc2c1cc1n(c2=O)Cc2cc3ccccc3nc2-1 [(S)-(+)-Camptothecin],normalised cell viability,[1],0.066 ± 0.014
same,normalised cell viability,[2],0.00107 ± 0.0017
same,normalised cell viability,[3],0.328 ± 0.025
same,normalised cell viability,[4],0.0202 ± 0.0036
same,normalised cell viability,[5],0.0279 ± 0.0022
same,normalised cell viability,[6],-0.000721 ± 0.0022
Cc1ccccc1-n1c(Cn2cnc3c(N)ncnc32)nc2cccc(C)c2c1=O,normalised cell viability,[1],1.003 ± 0.0058
same,normalised cell viability,[2],1.02 ± 0.028
same,normalised cell viability,[3],1 ± 0.015
same,normalised cell viability,[4],1.02 ± 0.031
same,normalised cell viability,[5],1 ± 0.017
same,normalised cell viability,[6],1.01 ± 0.011
C=CCN1CC[C@]23CCCC[C@H]2[C@H]1Cc1ccc(O)cc13 [Levallorphan tartrate],normalised cell viability,[1],1 ± 0.0089
same,normalised cell viability,[2],1 ± 0.023
same,normalised cell viability,[3],1.003 ± 0.0058
same,normalised cell viability,[4],1.06 ± 0.064
same,normalised cell viability,[5],0.9917 ± 0.0025
same,normalised cell viability,[6],0.863 ± 0.23
N=C(NCCC[C@H](N)C(=O)O)N[N+](=O)[O-] [NG-Nitro-L-arginine],normalised cell viability,[1],1.003 ± 0.0058
same,normalised cell viability,[2],1.01 ± 0.022
same,normalised cell viability,[3],1.01 ± 0.017
same,normalised cell viability,[4],0.86 ± 0.24
same,normalised cell viability,[5],1 ± 0.012
same,normalised cell viability,[6],1.001 ± 0.0085
C=CCN1CCc2cccc3c2[C@H]1Cc1ccc(O)c(O)c1-3 [R(-)-N-Allylnorapomorphine hydrobromide],normalised cell viability,[1],0.992 ± 0.0052
same,normalised cell viability,[2],0.949 ± 0.0089
same,normalised cell viability,[3],0.988 ± 0.011
same,normalised cell viability,[4],0.968 ± 0.02
same,normalised cell viability,[5],0.9917 ± 0.0042
same,normalised cell viability,[6],0.9757 ± 0.0015
CNc1ccc2oc(C[C@H]3O[C@@]4(CC[C@H]3C)O[C@H]([C@H](C)C(=O)c3ccc[nH]3)[C@H](C)C[C@H]4C)nc2c1C(=O)O [Calcimycin],normalised cell viability,[1],0.909 ± 0.018
same,normalised cell viability,[2],0.0265 ± 0.002
same,normalised cell viability,[3],1.01 ± 0.013
same,normalised cell viability,[4],0.0205 ± 0.0037
same,normalised cell viability,[5],0.91 ± 0.036
same,normalised cell viability,[6],0.0377 ± 0.014
NC(CCCCCP(=O)(O)O)C(=O)O (racemic) [(±)-2-Amino-7-phosphonoheptanoic acid],normalised cell viability,[1],0.98 ± 0.012
same,normalised cell viability,[2],0.9763 ± 0.0025
same,normalised cell viability,[3],0.9903 ± 0.005
same,normalised cell viability,[4],0.97 ± 0.013
same,normalised cell viability,[5],0.9873 ± 0.004
same,normalised cell viability,[6],0.972 ± 0.0072
